Reference: PubChem BioAssay (NCATS)
Several values for one entry are separate records, joined by “and”; a condition that tells them apart may be missing. Identical values can stand only once. Results filed as inconclusive are left out. Unmarked numbers belong to inactive results. Activity calls are given as the source filed them. Calls follow the shape of the dose curve; as a rule, active = well fitted curve in the direction sought with a large enough effect; inconclusive = small, poorly fitted or top-dose-only effect, or another doubt; inactive = no such curve, though single readings can be large; an effect the other way counts as inactive or inconclusive.

Experiment: Viability qHTS for spleen associated tyrosine kinase inhibitor (SYKi) drug resistant MV4-11 cells (AID 1963824)
Conditions: SYKi-resistant MV4-11 viability, CellTiter-Glo, 72 h; series mostly up to 45 µM
In short: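 SYK inhibitor-resistant MV4-11 AML cells, 500 per well, added to predispensed compounds and incubated 72 hr at 37 C, 5% CO2. Viability measured by CellTiter-Glo luminescence after 10 min at room temperature.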
Also: nearly all actives have a fitted effect of over 35% in size.
Potency is read from the fitted curve at half-maximal effect.

SMILES	Potency	viability, % of control
O=c1cc(N2CCOCC2)oc2c(-c3cccc4c3sc3ccccc34)cccc12	1.86 µM (active)	
CCn1nnc2c(N3CCOCC3)nc(-c3ccc(NC(=O)Nc4ccc(C(=O)N5CCN(C)CC5)cc4)cc3)nc21	29.1 nM (active) and 46.8 nM (active)	
COc1cc2ncnc(Nc3ccc(F)c(Cl)c3)c2cc1OCCCN1CCOCC1	6.68 µM (active) and 3.66 µM (active)	
Cc1cnc(C(=O)NCCc2ccc(S(=O)(=O)NC(=O)NC3CCCCC3)cc2)cn1	inactive	
CC(C)[C@H](N)C(=O)OCCOCn1cnc2c(=O)[nH]c(N)nc21	inactive	
CC(=O)O[C@H]1C(=O)[C@@]2(C)C([C@H](OC(=O)c3ccccc3)[C@]3(O)C[C@H](OC(=O)[C@H](O)[C@@H](NC(=O)c4ccccc4)c4ccccc4)C(C)=C1C3(C)C)[C@]1(OC(C)=O)CO[C@@H]1C[C@@H]2O (some centres not stated)	3.6 nM (active) and 7.4 nM (active)	
COc1cc2ncnc(Nc3cccc(Br)c3)c2cc1OC	6.51 µM (active) and 5.25 µM (active)	
NS(=O)(=O)c1cccc2c1C(=O)c1cccc(O)c1C2=O	0.468 µM (active)	
NC1(C(=O)N[C@@H](CCO)c2ccc(Cl)cc2)CCN(c2ncnc3[nH]ccc23)CC1	0.651 µM (active)	
Cn1cc(C[C@@H](N)C(=O)O)c2ccccc21		75.4% [at 9.25 µM]
CCCn1c(=O)c2[nH]c(C34CC5CC3C[C@@H](C5)C4)nc2n(CCC)c1=O	16.6 µM (active)	
CC(C)(OCc1nn(Cc2ccccc2)c2ccccc12)C(=O)O	inactive	
CC(C(=O)O)c1ccc2c(c1)CC(=O)c1ccccc1S2 (configuration not stated)	inactive	
O=c1cc(-c2cccc3c2Sc2ccccc2S3)oc(N2CCOCC2)c1	5.8 µM (active) and 9.34 µM (active)	
COc1cc2c(Nc3ccc(Cl)c(Cl)c3F)ncnc2cc1OCC1C[C@@H]2CN(C)C[C@@H]2C1 (some centres not stated)	2.31 µM (active) and 2.95 µM (active)	
CN(C)c1nc(N(C)C)nc(N(C)C)n1	inactive	
O=C(Nc1ncc(SCCN2CCCC2)s1)[C@]1(c2ccc(S(=O)(=O)C3CC3)cc2)C[C@@H]1C1CCCCC1	2.59 µM (active)	
C[C@H](CCC(=O)O)[C@H]1CCC2C3C[C@H](O)[C@@H]4C[C@H](O)CC[C@]4(C)C3CC[C@@]21C (some centres not stated)	inactive	
CCN(CC)CCNC(=O)c1ccc2nc(-c3ccccc3)c(-c3ccc(CN4CCC(n5c(=O)[nH]c6ccccc65)CC4)cc3)nc2c1	2.59 µM (active) and 3.32 µM (active)	
CC1=C[C@@H]2[C@@H]([C@@H](O)C[C@@]3(C)[C@H]2C[C@@H](C)[C@]3(O)C(=O)CO)[C@@]2(C)Cc3cnn(-c4ccccc4)c3C=C12	1.03 µM (active)	
Cc1ccc(C(=O)N(CCCN)[C@@H](c2oc3cc(Cl)ccc3c(=O)c2Cc2ccccc2)C(C)C)cc1	0.0083 µM (active)	
CNC(=O)Nc1ccc(-c2nc(N3CC4CCC(C3)O4)c3cnn(C4CCC5(CC4)OCCO5)c3n2)cc1	0.166 µM (active)	
Oc1cc2c(cc1O)C1c3ccc(O)c(O)c3OCC1(O)C2 (configuration not stated)	14.8 µM (active)	
COc1cc(NS(=O)(=O)c2ccc(N)cc2)nc(OC)n1	inactive	
CC(C)C(=O)Nc1ncc(-c2cc(C(F)F)nn2-c2c(Cl)cccc2Cl)s1	13 µM (active)	
CCc1cc(C(N)=S)ccn1	inactive	
CNC1CCC(N(Cc2cccc(-c3ccncc3)c2)C(=O)c2sc3c(F)ccc(F)c3c2Cl)CC1 (configuration not stated)	8.33 µM (active) and 7.31 µM (active)	

Experiment: Quantitative highthroughput screen to assess conditional lethalithy of NOMO1 cells grown in RPMI1640 with untreated serum (RPMI+s) (AID 1963876);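 as to Viability: 100% = DMSO wells and 0% = empty wells without cells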
Conditions: NOMO1 AML cells in RPMI+serum, CellTiter-Glo viability, 48 h; series mostly up to 45.8 µM
In short: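 Each medium arm—HPLM with 10% dialyzed FBS, or RPMI1640 with 5 mM glucose and 10% untreated or dialyzed FBS—was screened against an 11-point, 3-fold compound titration for 48 h at 37 °C, with CellTiter-Glo luminescence as endpoint.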

SMILES	Potency
CC(C)Nc1cc(-c2c[nH]c(C(=O)N[C@H](CO)c3cccc(Cl)c3)c2)c(Cl)cn1	14.8 µM (active)
Cc1cccc(-c2[nH]c(C(C)(C)C)nc2-c2ccc3nccnc3c2)n1	inactive
C#Cc1cccc(Nc2ncnc3cc(OCCOC)c(OCCOC)cc23)c1	inactive
C=CC(=O)Nc1cccc(Oc2nc(Nc3ccc(N4CCN(C)CC4)cc3OC)ncc2Cl)c1	inactive
CCn1nnc2c(N3CCOCC3)nc(-c3ccc(NC(=O)Nc4ccc(C(=O)N5CCN(C)CC5)cc4)cc3)nc21	inactive
COc1cc2ncnc(Nc3ccc(F)c(Cl)c3)c2cc1OCCCN1CCOCC1	inactive
Cc1cnc(C(=O)NCCc2ccc(S(=O)(=O)NC(=O)NC3CCCCC3)cc2)cn1	inactive
CC(=O)O[C@H]1C(=O)[C@@]2(C)C([C@H](OC(=O)c3ccccc3)[C@]3(O)C[C@H](OC(=O)[C@H](O)[C@@H](NC(=O)c4ccccc4)c4ccccc4)C(C)=C1C3(C)C)[C@]1(OC(C)=O)CO[C@@H]1C[C@@H]2O (some centres not stated)	0.0013 µM (active)
NC1(C(=O)N[C@@H](CCO)c2ccc(Cl)cc2)CCN(c2ncnc3[nH]ccc23)CC1	10.5 µM (active)
CC(C(=O)O)c1ccc2c(c1)CC(=O)c1ccccc1S2 (configuration not stated)	7.43 µM (active)
CC1=C[C@@H]2[C@@H]([C@@H](O)C[C@@]3(C)[C@H]2C[C@@H](C)[C@]3(O)C(=O)CO)[C@@]2(C)Cc3cnn(-c4ccccc4)c3C=C12	inactive
Cc1ccc(C(=O)N(CCCN)[C@@H](c2oc3cc(Cl)ccc3c(=O)c2Cc2ccccc2)C(C)C)cc1	inactive
CNC(=O)Nc1ccc(-c2nc(N3CC4CCC(C3)O4)c3cnn(C4CCC5(CC4)OCCO5)c3n2)cc1	0.059 µM (active)
CC(C)C(=O)Nc1ncc(-c2cc(C(F)F)nn2-c2c(Cl)cccc2Cl)s1	inactive
CNC1CCC(N(Cc2cccc(-c3ccncc3)c2)C(=O)c2sc3c(F)ccc(F)c3c2Cl)CC1 (configuration not stated)	inactive
